Data published in PubChem BioAssay (NCI).
About 83,000 compounds went through this panel and 20% of them were active in at least one assay; those are over-represented in the sample as a whole.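 Note: values are percent growth. 100 is the growth of untreated cells, values between 100 and 0 indicate rising inhibition; between -100 and 0 indicates cell death.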 Active and inactive are the calls of the source. How the source made its calls: active means growth percent below 10; inactive means the rest.

What was measured:
Experiment in all cases: NCI-60 one-dose screen, 48 h (100 = growth as untreated, 0 = no growth, -100 = all killed)
Settings in all cases: 10 µM unless noted
[1] = system: T-47D breast
[2] = system: BT-549 breast
[3] = system: MDA-MB-435 melanoma
[4] = system: MCF7 breast
[5] = system: HCC-2998 colon
[6] = system: KM12 colon
[7] = system: MDA-MB-468 breast
[8] = system: HCT-116 colon
[9] = system: SW-620 colon

Measured: growth

O=C(O)c1cccc(-c2ccc(/C=N/NC(=O)c3[nH]c4ccc(Br)cc4c3-c3ccccc3)s2)c1
inactive: [1] 54.5% | [2] 49.3% | [3] 10.4% | [4] 13.7% | [5] 49.9% | [6] 21.6% | [7] 15.7%

CSc1ccc(NC(=O)c2ccc3nn(/C(C#N)=C/c4ccccn4)nc3c2)cc1
active: [1] -39.9% | [2] -97.9% | [3] -70.8% | [4] -78.6% | [8] -73.9% | [5] -100% | [6] -68% | [7] -94%

COc1ccc(-c2ccc(SCC(=O)NCCc3ccc(S(N)(=O)=O)cc3)nn2)cc1
inactive: [1] 51% | [2] 60.5% | [3] 92.2% | [8] 70.4% | [5] 94.9% | [6] 96.3%

COc1cc2oc(-c3cccc(C(=O)Nc4ccc(Cl)cc4)c3)cc(=O)c2c(OCCNC(=O)[C@@H](N)CCC(=O)O)c1OC
inactive: [1] 73.7% | [2] 84.5% | [9] 106% | [4] 61% | [8] 58.7% | [5] 115% | [6] 93.2%

COc1cc(/C=C/C(=O)c2nnn(-c3ccc(Cl)cc3)c2C)cc(OC)c1OC
active: [3] 2.83% | [4] 8.67% | [7] -20.7%
inactive: [1] 43.2% | [2] 36.8% | [8] 26.2% | [5] 23.1% | [6] 20.8%

COc1cc(-c2nc3cc(Cl)c(Cl)cc3[nH]2)ccc1OCc1nnc(-c2cccs2)o1
active: [4] 3.79%
inactive: [1] 84% | [2] 28.1% | [3] 55.2% | [8] 29% | [5] 43.9% | [6] 71.5% | [7] 46.4%

C=C1CC[C@@H]2[C@]3(C)COC(c4cn[nH]c4-c4ccccc4)O[C@@H]3CC[C@@]2(C)[C@@H]1C/C=C1/C(=O)OCC1O (stereo partly drawn)
active: [3] 1.5% | [4] -28.3% | [6] -11.3% | [7] -37%
inactive: [1] 19.3% | [2] 52.2% | [5] 16.9%

COc1ccc(-c2nc3cc(C)ccc3n2CC(=O)N=Nc2c(O)[nH]c3ccc(Cl)cc23)cc1
active: [1] 2.44% | [2] -43.7% | [3] -7.28% | [8] -65.4% | [5] -1.72% | [6] 9.61% | [7] -42.6%

CC(=O)Nc1cccc(Nc2nccc(N[C@@H](C)c3ccccc3)n2)c1
active: [2] 9.69% | [8] 9.73% | [6] 3.5%
inactive: [1] 40.2% | [3] 18.7% | [4] 16.5% | [5] 27.1% | [7] 18.1%

CC(C)CCNC(=O)N/C(N)=N/c1nc2ccccc2s1
inactive: [1] 46.6% | [2] 64.6% | [3] 44.2% | [4] 28.5% | [8] 54.7% | [5] 97.6% | [6] 62.7%
active: [7] 5.8%

C=C1CCC2C3(C)COC(c4ccccc4F)OC3CCC2(C)C1CC(O)C1=CCOC1=O (stereo not drawn)
inactive: [1] 42.1% | [3] 27.5% | [4] 15.2% | [5] 36.7% | [6] 45.3% | [7] 63.9%
active: [2] -18.8% | [8] -59.4%

COc1cc2oc(-c3cccc(C(=O)Nc4ccc(Cl)cc4)c3)cc(=O)c2c(OCC(=O)N[C@@H](Cc2ccccc2)C(=O)O)c1OC
inactive: [1] 109% | [2] 125% | [3] 101% | [4] 93.2% | [8] 109% | [5] 121% | [6] 105% | [7] 112%

N#Cc1cnn(C(=O)c2ccccc2Br)c1NC(=O)c1ccc(Br)cc1Cl
inactive: [1] 97% | [2] 91.1% | [3] 103% | [4] 95.4% | [8] 103% | [5] 108% | [6] 102% | [7] 94.2%

C[C@H](Nc1nc(NCCc2ccccc2)nc2ccccc12)c1ccccc1
active: [1] -55.1% | [2] -86.9% | [3] -88.5% | [4] -87.4% | [5] -98.7% | [6] -77.2% | [7] -96.3%

CC(=O)Nc1ccc(-c2cn(-c3cccc(C(=O)Nc4ccc(N5CCN(C)CC5)cc4)c3)nn2)cn1
inactive: [1] 94% | [2] 74.6% | [3] 100% | [4] 45.9% | [8] 62.9% | [5] 85% | [6] 68.9%
active: [7] -9.89%

CCOC(=O)C1=C(N)N(c2ccccc2)C2=C(C(=O)CC(C)(C)C2)C1c1cccc(Cl)c1Cl (stereo not drawn)
inactive: [1] 71.6% | [2] 68.8% | [3] 87.8% | [4] 60% | [8] 40.1% | [5] 86.9% | [6] 76.6% | [7] 47.8%

N#Cc1c(-c2cccc3ccccc23)cc(-c2cccc(OCC(=O)O)c2)[nH]c1=O
inactive: [1] 105% | [2] 114% | [3] 101% | [4] 96.1% | [5] 110% | [6] 103% | [7] 98.7%

COc1ccc(/C=C/c2nc3ccccc3c(=O)n2CC(=O)Nc2ccc(Cl)cc2)cc1
inactive: [1] 66.5% | [2] 63.6% | [3] 90.5% | [8] 35.4% | [5] 116% | [6] 61.3% | [7] 98%

COc1ccc(C(SCCNCc2cc(N(C)C)ccn2)(c2ccccc2)c2ccccc2)cc1
active: [1] -9.47% | [2] -13.4% | [9] -50.5% | [4] -48.5% | [8] -27% | [5] -81.9% | [6] -9.54% | [7] -58.2%

CN(C)CCOc1ccc(C(=O)C2[C@H](c3ccc(Cl)cc3)[C@@H](c3ccccc3)NC23C(=O)Nc2ccc(Br)cc23)cc1 (stereo partly drawn)
active: [9] -80% | [4] -59.8% | [8] -96.6% | [5] -94.4% | [6] -48.4%
inactive: [1] 42% | [2] 67%

O=C(/C=C/c1cccc(OCc2ccccc2)c1)c1nc2ccccc2[nH]1
inactive: [1] 13.7% | [3] 72%
active: [2] 8.5% | [4] 3.28% | [8] -36.1% | [5] -5.62% | [6] 4.96% | [7] -40.1%

C=C1CC[C@@H]2[C@]3(C)COC(c4cn(-c5ccccc5)nc4-c4ccccc4)O[C@@H]3CC[C@@]2(C)[C@@H]1C/C=C1/C(=O)OC[C@H]1O (stereo partly drawn)
active: [1] -62.9% | [2] -88.9% | [3] -65.9% | [4] -9.94% | [8] -97.5% | [5] -97.7% | [6] -56.2% | [7] -90.1%

COc1ccc(C(=O)/C=C/c2ccc(Oc3nc(Nc4ccc(F)cc4)nc(N(C)C)n3)c(OC)c2)cc1
inactive: [1] 19.7% | [3] 51.4% | [4] 15.6% | [5] 100% | [6] 70.2% | [7] 40.6%
active: [2] -4.17%

Cc1cc2c(cc1Cl)C(=O)/C(=C/c1ccccc1)O2
active: [1] -22.8% | [2] -3.52% | [7] 0.644%
inactive: [9] 33.9% | [4] 17.5% | [8] 18.1% | [5] 63.6% | [6] 17.8%

COc1ccc(NC(=O)[C@@H](N)Cc2ccccc2)cc1C(=O)Nc1cccc(C2CC(=O)c3c(cc(OC)c(OC)c3OC)O2)c1 (stereo partly drawn)
inactive: [1] 25.3% | [2] 19.8% | [3] 56.8% | [4] 28.1% | [8] 45.2% | [5] 114% | [6] 35.1% | [7] 44.3%

COc1ccc(NC(=O)Cn2c(O)c(N=Nc3ccc(S(N)(=O)=O)cc3)c3ccccc32)cc1
inactive: [1] 66.5% | [2] 15.8% | [3] 53% | [4] 31.2% | [5] 18% | [6] 26.3% | [7] 22.3%
active: [8] 3.37%

CC(C)CSc1nc(NCCc2c[nH]c3ccccc23)c(C#N)c(-c2ccccc2)n1
inactive: [1] 30.9% | [2] 92.6% | [9] 36.1% | [4] 20.1% | [8] 11.6% | [5] 43.5% | [6] 35.3% | [7] 20.8%

O=C(N/N=C/c1ccc(-c2ccc(O)cc2)o1)c1[nH]c2ccc(Br)cc2c1-c1ccccc1
active: [2] -13.3% | [4] -3.44% | [8] 4.35% | [5] -23.6% | [6] 2.17%
inactive: [1] 19%

O=C1C(=Nc2ccc(F)c(Cl)c2)c2cccc3cccc1c23
inactive: [1] 45.3% | [9] 35.8% | [4] 16.1% | [8] 19% | [5] 108% | [6] 55% | [7] 88.4%
active: [3] -42%

CN1CCN(Cc2ccc(C(=O)Nc3cccc(C#Cc4cccc5[nH]nc(N)c45)c3)cc2C(F)(F)F)CC1
active: [1] -70.4% | [3] -70.2% | [9] -38.3% | [4] -84% | [8] -90.4% | [5] -93.6% | [6] -68.8% | [7] -89.9%

COc1ccc(C(=O)/C=C/c2ccc3ccccc3c2)cc1S(N)(=O)=O
active: [1] -39.5% | [3] 1.97% | [9] -42.8% | [4] -75.2% | [8] -97.8% | [5] -76.9% | [6] -74% | [7] -67%

CC(=O)Nc1ccc(C(=O)NC(=S)Nc2ccc(S(N)(=O)=O)cc2)cc1
inactive: [1] 73.8% | [2] 94.4% | [9] 98% | [4] 93% | [8] 99.4% | [5] 97.2% | [6] 97.5% | [7] 80.2%
